Among the data in PubChem BioAssay AID1645856 (Buhrlage Lab, Dana-Farber Cancer Institute and Novartis …, 2021) are inhibition values, retold here.

The whole screen tested about 47,000 compounds, of which about 510 (1.1%) were called active. The sample holds actives, similar compounds and a random draw of the others, so the mix is not that of the screen. A number with no mark means an inactive call. Cut-off read from the data, not from the text of the source: active = inhibition above about 30%; inactive = the rest.

The test deals with Ubiquitin carboxyl-terminal hydrolase 10 (Homo sapiens) (UniProt Q14694). The experiment in a line: inhibitors of human USP10 deubiquitinase (AID 1645856). As to conditions: purified USP10, Ub-rhodamine fluorescence, 60 min; at 20 µM; active compounds read high.
Sequence of Ubiquitin carboxyl-terminal hydrolase 10 (Homo sapiens) (Q14694 whole entry, looked up): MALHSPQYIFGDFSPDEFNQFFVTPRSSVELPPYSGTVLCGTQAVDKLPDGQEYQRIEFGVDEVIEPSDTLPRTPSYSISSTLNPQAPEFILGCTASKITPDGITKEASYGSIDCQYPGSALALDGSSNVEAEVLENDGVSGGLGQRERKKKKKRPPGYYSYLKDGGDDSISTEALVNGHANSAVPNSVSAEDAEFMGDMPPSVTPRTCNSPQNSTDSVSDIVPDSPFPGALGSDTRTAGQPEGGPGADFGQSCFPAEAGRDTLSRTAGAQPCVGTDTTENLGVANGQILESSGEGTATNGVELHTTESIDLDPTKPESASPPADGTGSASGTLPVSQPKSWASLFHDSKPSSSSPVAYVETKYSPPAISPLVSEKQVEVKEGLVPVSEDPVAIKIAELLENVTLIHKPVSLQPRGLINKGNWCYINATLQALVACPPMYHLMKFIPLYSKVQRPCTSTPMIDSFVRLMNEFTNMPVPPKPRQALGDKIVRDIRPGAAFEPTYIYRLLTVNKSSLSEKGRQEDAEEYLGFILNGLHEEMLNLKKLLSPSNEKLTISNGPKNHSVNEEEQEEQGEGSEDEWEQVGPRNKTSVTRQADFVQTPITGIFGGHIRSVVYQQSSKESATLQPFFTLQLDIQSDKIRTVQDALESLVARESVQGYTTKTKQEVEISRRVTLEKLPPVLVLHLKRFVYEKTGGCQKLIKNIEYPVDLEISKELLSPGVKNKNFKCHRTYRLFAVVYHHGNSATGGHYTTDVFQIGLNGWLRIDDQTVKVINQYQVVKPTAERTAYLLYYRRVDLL
As usually defined, the inhibition is the relative decrease from the control value, in per cent. Turning to `Cc1ccc(S(=O)(=O)N2CCCC2C(=O)N2CCN(c3cccc(Cl)c3)CC2)cc1` (stereo not given), the inhibition is 1.5%.

Consider `O=C(CSc1n[nH]c(-c2ccccc2Cl)n1)NCC1CCCO1` (stereo not given), for which the inhibition was -1.9%. Consider `Cc1cccc(Nc2nc(N3CCOCC3)nc3c2cnn3C)c1`, for which the inhibition is -3.81%. For the molecule `Cc1cc(F)ccc1NC(=O)c1cc(C2CC2)n2nccc2n1`, the inhibition was -3.56%. The same measure for `CCN(CC)C(=O)CC[C@H]1CNC(=O)[C@@H]2[C@@H](CCN2CC2CC2)N1C`: -0.533%. The same measure for `CCN1C(=O)[C@H]2CN(C(C)=O)C[C@H]2C12CCN(C(=O)NCCc1ccc(OC)cc1)CC2`: 0.803%; for `Fc1ccccc1CSc1nnc(C2CCNCC2)o1`: -2.32%. The figure for `COc1cccc(CNC(=O)c2ccc3c(=O)nc4c(-c5ccccc5)n[nH]n4c3c2)c1` is 17.4%.

Turning to `Cn1c(SCC(N)=O)nnc1-c1cc2ccccc2o1`, the inhibition is -1.83%. The same measure for `CN(C)c1nccnc1C1CN(C(=O)c2cc(C(C)(C)C)[nH]n2)CCO1` (stereo not given): 4.78%; for `CN1CC(=O)N(C2CCCNC2)Cc2c(NC3CCc4ccccc43)ncnc21` (stereo not given): -1.83%; for `Cc1ccc(NC(=O)Cc2sc(Nc3ccc(C)cc3)nc2O)cc1`: 25.6%. Turning to `Cc1ccc(CN2C(=O)C(CC(=O)Nc3ccccc3F)n3c2nc2ccccc23)cc1` (stereo not given), the inhibition is 6.51%. The same measure for `Cn1c(C2CCN(C(=O)Nc3ccc4c(c3)CCC4)C2)nc2cccnc21` (stereo not given): -0.116%; for `Cc1cccc(-c2nnc(-c3cccc(S(=O)(=O)N4CCCC4)c3)o2)c1`: 3.94%; for `Cn1c(=O)[nH]c(=O)c2c1nc(N1CCCCCC1)n2CCCSc1nc2ccccc2s1`: 20.1%. The same measure for `Cc1ccc2[nH]c(=O)c(CN(CC3COCCO3)C(=O)Nc3ccccc3C)cc2c1` (stereo not given): -0.00505%. The figure for `C/C=C(\Cl)C1=CC(=O)[C@]23C[C@H]2[C@@]2(C)CO[C@@]1(O)[C@@]3(O)O2` is -13.4%; for `O=C(NCc1ccco1)N1CCC2(CC1)Nc1ccccc1-n1cccc12` it is 0.0863%; for `COc1ccc(NS(=O)(=O)c2cc(NC(=O)/C=C/c3cccc(OC)c3)ccc2OC)cc1` it is 0.326%. Regarding `CCCCCCSc1ncnc2c1sc1nc(-c3ccccc3)c3c(c12)CC(C)(C)OC3`, the inhibition is -3.17%.

As to `CNC(=O)N1C[C@H]2C[C@H](C(=O)Nc3ccc4c(c3)OCO4)[C@@H](C1)O2`, the inhibition was -1.52%.

Regarding `CCOc1c(C)cnc2c1c(=O)n(CC(=O)N1CCC(C)CC1)c(=O)n2C`, the inhibition is -3.58%. The same measure for `Cc1noc(-c2cccn(Cc3cc(F)ccc3F)c2=O)n1`: 1.28%; for `COc1cc(Cl)c(NC(=O)c2cc(-c3ccccn3)n[nH]2)c(OC)c1`: 38% (active).
